Test results published in ChEMBL document CHEMBL4513216, “Probing the Open Global Health Chemical Diversity Library for Multistage-Active Starting Points for Next-Generation Antimalarials” (ACS Infect Dis, 2020).
The whole screen tested about 68,000 compounds, of which about 2,700 (4%) showed an effect of 50% or more. Many of the other results were omitted from the sample, so strong results are more common in it than they were.

These molecules were tested on Plasmodium berghei (assay: Screen against P. berghei liver stage (PbLuc), transformed with Luciferase, at 2uM). Conditions: tested at 2 uM.
Format: functional, HepG2
For `Cn1cc(N2CC3(CCN(Cc4ccccc4)CC3)OCC2=O)cn1`, the INHIBITION was 33.97%. Work on `COc1c(C2CCCN2C(=O)c2sc(C)nc2C)c(C)nn1C` (stereo not drawn) yielded an INHIBITION of -37.68%. For `CCOC(=O)NCC(=O)Nc1nc2ccccc2n1C(C)(C)C`, the INHIBITION was 30.23%. With `CCOC(=O)N1CCN(C(=O)c2cc(-c3ccc(C)cc3)on2)CC1` the INHIBITION was 21.28%. Work on `CCCS(=O)(=O)NC(=O)c1ccc(CC)o1` yielded an INHIBITION of 10.48%. Work on `CCn1c(=O)n(Cc2nc(C3CC3)no2)c2ccccc21` yielded an INHIBITION of 30.82%. With `Cn1cc(CN2CCc3c(CNC(=O)C4CC4)cncc3C2)cn1` the INHIBITION was -5.13%. `COc1cccc2c1ccn2CCNC(C)=O` showed an INHIBITION of -7.17%. For `O=C(C1CCCC1)N1CCOC(c2nc(-c3ncccn3)no2)C1` (stereo not drawn), the INHIBITION was 22.81%. `CCn1ncc2c1CCCC2NCc1cc(Cl)c(OC)c(OC)c1` (stereo not drawn) gave an INHIBITION of 11.18%. `COc1cccc(OC2CN(C(=O)c3ccnc(OC)c3)C2)c1` was tested, and the INHIBITION was 6.85%. For `O=C1OCCN1CCNC(=O)C1(N2CCCCC2)Cc2ccccc2C1`, the INHIBITION was 51.96%. Molecule `COc1ccc(C(=O)N2CCC(Nc3cccnn3)CC2)c(OC)c1` has an INHIBITION of -51.92%. In the case of `CNc1cc2c(nn1)CCN(C(=O)c1ccc3c(c1)CCC3)C2`, the INHIBITION is reported as 29.12%. Molecule `c1coc(CN2CCC(c3ccc4c(c3)OCO4)CC2)c1` has an INHIBITION of -8.85%. `CC(C)NC(=O)C1CN(C(=O)c2ccccc2)CC12CCOCC2` (stereo not drawn) showed an INHIBITION of 34.48%. `O=C1COC2(COCCN(c3cnccn3)C2)CN1c1cccc(F)c1` (stereo not drawn) gave an INHIBITION of 50.81%. Molecule `CC(c1cccnc1)N(C)Cc1ccccn1` (stereo not drawn) has an INHIBITION of -18.23%. Molecule `CCc1nc(CN2CCCN(C(=O)C3CCOC3)CC2)cs1` (stereo not drawn) has an INHIBITION of 56.03%. For `O=C(c1ccco1)N1C[C@@H]2OCCN(c3ncccn3)[C@@H]2C1`, the INHIBITION was 41.73%. With `Cc1nccn1C1CCCN(C(=O)c2ccc(N(C)C)nc2)C1` (stereo not drawn) the INHIBITION was 55.7%. `CCn1cnnc1CNC(=O)N1CCC(C)CC1` gave an INHIBITION of 56.4%. Molecule `CN(Cc1ccco1)[C@@H]1CN(Cc2cccnc2)C[C@@H]2CCCO[C@@H]21` has an INHIBITION of 29.36%. Work on `CS(=O)(=O)CCCN1CCSCC1c1ccc(Cl)cc1` (stereo not drawn) yielded an INHIBITION of 62.51%. In the case of `CCn1ncc2c1CCCC2NCc1ccc(OC)c(C)c1` (stereo not drawn), the INHIBITION is reported as 27.55%. For `Fc1ccc(-c2noc3c2CN(CC2CC2)CC3)cc1F`, the INHIBITION was 21.49%. Work on `CC(C)CCOCCNC(=O)Nc1ccc(F)c(C(N)=O)c1` yielded an INHIBITION of -24.7%. Molecule `CCCn1nnnc1CN(c1ccc(C)cc1)C(C)C` has an INHIBITION of 7.67%. With `Cc1cncc(NC(=O)c2ccc(CN3CC[C@H](O)C3)cc2)c1` the INHIBITION was 42.48%. For `Cn1cc(N2C[C@@H]3CN(CC4CCOCC4)C[C@@H]3C2=O)cn1`, the INHIBITION was -1.69%. Molecule `COc1cccc(OC)c1C(C(=O)O)N(C)Cc1c(C)n[nH]c1C` (stereo not drawn) has an INHIBITION of 17.2%. With `COc1cccc(S(=O)(=O)NC(=O)CC2CCCC2)c1` the INHIBITION was 14.02%. `Cc1ccc2cc(C(=O)N3CCC(O)(C(F)(F)F)CC3)ccc2n1` was tested, and the INHIBITION was -13.42%. For `CC(C)c1ccc(CCC(=O)N2CCOCC2c2ncon2)cc1` (stereo not drawn), the INHIBITION was 15.47%. Work on `Cc1cc(C(=O)N2CCN(c3ccncc3Cl)CC2)n(C)n1` yielded an INHIBITION of 64.35%. Molecule `CCCS(=O)(=O)N(C)C(=O)CCc1ccsc1` has an INHIBITION of 8.59%. For `CCOc1c(F)cccc1C(=O)N(c1cccnc1)C(C)C`, the INHIBITION was -56.64%. With `CC(=O)N1CCC(C(=O)N(CC(F)F)c2cccc(Cl)c2)CC1` the INHIBITION was 23.06%. `O=C(c1cncc(NCC2COc3ccccc3C2)n1)N1CCOCC1` (stereo not drawn) gave an INHIBITION of 10.77%. Work on `C[C@@H]1CN(C(=O)c2cnc(C3CC3)nc2)CC[C@@]1(O)C1CCOCC1` yielded an INHIBITION of 11.63%. `CC(C)=CCCN1CCN(C)C2(CCC(=O)N(C)CC2)C1` (stereo not drawn) showed an INHIBITION of 77.56%. Work on `CCN1CC(COc2ccc(OC)cc2)Oc2ccncc2S1(=O)=O` (stereo not drawn) yielded an INHIBITION of 18.99%. In the case of `COc1ccsc1C(=O)NC1CCN(c2cccc(F)c2)CC1`, the INHIBITION is reported as -11.07%. Molecule `CCc1cnc(CNC(=O)NCCCO)s1` has an INHIBITION of 52.85%. With `O=C1NCCCCC1NC(=O)N1CCCc2cc(F)ccc21` (stereo not drawn) the INHIBITION was -30.43%. For `CN(C)CC(=O)N1CCc2sc(C(=O)N3CCN(C)CC3)cc21`, the INHIBITION was 34.93%. Molecule `Cc1cnn(CC2CCCCN2C(=O)c2cccnc2N(C)C)c1` (stereo not drawn) has an INHIBITION of 70.27%. Work on `Cc1cc(NC(=O)NCC(C(C)C)N2CCOCC2)n(C)n1` (stereo not drawn) yielded an INHIBITION of 11.63%. `CNCC[C@H]1CC(C)(C)Oc2ccc(C)cc21` was tested, and the INHIBITION was -7.01%. `CC(C)Oc1cc(N2CCC(N3CCC(O)CC3)CC2)nc(N)n1` was tested, and the INHIBITION was 2.39%. For `Cn1c(=O)oc2ccc(Nc3ncc(C#N)cc3Cl)cc21`, the INHIBITION was -4.24%. `CCn1ncc(C(=O)NCCc2nc(-c3ccncc3)n[nH]2)c1C` showed an INHIBITION of 9.61%. `COCCc1noc(-c2ccc(=O)[nH]c2)n1` was tested, and the INHIBITION was -18.6%.
